According to ChEMBL document CHEMBL3988442, “University of Dundee, Small-Polar-MMV Screening Library” (2021):
The whole screen tested about 48,000 compounds, of which about 13,000 (27%) showed an effect of 50% or more. The list shows a part of the results.

test system: Wolbachia pipientis; experiment: Anti-Wolbachia Cell-Based Screen; format: functional; design: scale not given: in the data most compounds retested in dose-response had high values; conditions: 5 µM

Question: Cc1ccc2c(n1)N(CCn1cccn1)CCN(C(=O)CC1CC1)C2.O=C(O)C(F)(F)F was tested. Which “Percent Effect” value did it give?
Answer: 5.383%

Question: With CN(C)c1ncc(I)c(C2CCCN2C)n1.Cl (stereo not drawn) as the compound, how does the “Percent Effect” value read?
Answer: 88.04%

Question: With COc1ccc(CNC2CCN(c3ccccc3)C2)c(OC)c1OC (stereo not drawn) as the compound, how does the “Percent Effect” value read?
Answer: -16.13%

Question: For COc1ccc(CNC(=O)N2CCOCC2C2CC2)c(C)c1 (stereo not drawn), which “Percent Effect” value is on record?
Answer: -4.702%

Question: With CCOc1ccnc(N2CCN(CCOC)CC2)n1 as the compound, how does the “Percent Effect” value read?
Answer: -0.8063%

Question: How did the “Percent Effect” value turn out when CCCC1(CO)CCCN(C(=O)CNC(N)=O)C1 (stereo not drawn) was run?
Answer: 100.2%

Question: How did the “Percent Effect” value turn out when CCCc1n[nH]c(C2CN(C(=O)Cn3ccccc3=O)CCO2)n1 (stereo not drawn) was run?
Answer: 125.8%

Question: Which “Percent Effect” value does the source give for CCCn1[nH]cc/c1=N\C(=O)CN1CCc2cnc(CC)nc2C1 here?
Answer: 1.642%

Question: With c1cn(Cc2nnc(C3CCN(C4CCOCC4)CC3)n2C2CC2)cn1 as the compound, how does the “Percent Effect” value read?
Answer: 2.986%

Question: For CN1CCN(C(=O)[C@H]2C[C@H]3[C@H](CCN3Cc3cccs3)O2)CC1.O=C(O)C(F)(F)F.O=C(O)C(F)(F)F, which “Percent Effect” value is on record?
Answer: 106.2%

Question: Which “Percent Effect” value does the source give for Cc1noc(C)c1CCc1nc(C2CCOC2)no1 (stereo not drawn) here?
Answer: 100.6%

Question: Which “Percent Effect” value does the source give for CC1(Cc2ccc3c(c2)OCO3)CCCN(S(=O)(=O)N2CCOCC2)C1 (stereo not drawn) here?
Answer: -4.077%

Question: With CC(=O)N(Cc1noc(C)n1)C1CCN(Cc2cccc(C#N)c2)C1 (stereo not drawn) as the compound, how does the “Percent Effect” value read?
Answer: 124.3%

Question: For Cc1nc(N(C)C)nc(C)c1NC(=O)c1ccco1, which “Percent Effect” value is on record?
Answer: 16.89%

Question: With CN(C)c1ccccc1C(=O)N1CCOC2(CNCCOC2)C1 (stereo not drawn) as the compound, how does the “Percent Effect” value read?
Answer: -52.05%

Question: CCOC(=O)N1CCN(c2nc(NC)c3ccccc3n2)CC1 was tested. Which “Percent Effect” value did it give?
Answer: -5.868%

Question: How did the “Percent Effect” value turn out when CC(C#N)CN(C)Cc1c(Cl)ccc2cccnc12 (stereo not drawn) was run?
Answer: 4.156%

Question: Cc1cccc(N2CC3(CCN(S(=O)(=O)c4ccccc4)C3)CC2=O)c1 (stereo not drawn) was tested. Which “Percent Effect” value did it give?
Answer: -6.441%

Question: For CCc1noc(CNCC2CCCN2c2cccnn2)n1 (stereo not drawn), which “Percent Effect” value is on record?
Answer: 129.4%

Question: COc1nc2c(cc1C(=O)NCc1noc(-c3ccco3)n1)CCC2 was tested. Which “Percent Effect” value did it give?
Answer: -22.9%

Question: Cc1cnn(CCC(=O)N2CCC3(CCC(=O)N(CC4CC4)C3)CC2)c1 was tested. Which “Percent Effect” value did it give?
Answer: 86.63%

Question: With CNC(=O)[C@@H]1COC[C@H]2CN(C(=O)COc3ccccc3)C[C@H]21 as the compound, how does the “Percent Effect” value read?
Answer: -5.187%

Question: Cc1cnccc1-n1nc(C(C)C)nc1CS(C)(=O)=O was tested. Which “Percent Effect” value did it give?
Answer: -11.94%

Question: How did the “Percent Effect” value turn out when CN(C)C(=O)COC[C@@]12CCC[C@@H]1CN(C1CCC1)C2.O=C(O)C(F)(F)F was run?
Answer: 4.654%

Question: Which “Percent Effect” value does the source give for O=C(O)C(F)(F)F.O=C(c1cnccn1)N1CCN2C[C@H](OCc3ccccc3)C[C@H]2C1 here?
Answer: 0.9926%

Question: For O=C(NC1CCCC1)c1nc2c(o1)CN(C(=O)CO)C2, which “Percent Effect” value is on record?
Answer: -3.342%

Question: Cc1ccc(CSc2nc(N)cc(NCCC(=O)N3CCCC3)n2)cc1 was tested. Which “Percent Effect” value did it give?
Answer: 92.81%

Question: How did the “Percent Effect” value turn out when CN1CCCN(C(=O)c2ccnn2-c2ccc3ccccn23)CC1.O=C(O)C(F)(F)F was run?
Answer: 83.85%

Question: CN1CCN(C(=O)C2(S(C)(=O)=O)CCCC2)Cc2ccccc21 was tested. Which “Percent Effect” value did it give?
Answer: -5.505%

Question: With CCC(C(=O)NC1CCN(S(C)(=O)=O)CC1)n1cccn1 (stereo not drawn) as the compound, how does the “Percent Effect” value read?
Answer: -1.013%

Question: Cc1nc(N2CCOCC2)nc2c1CCN(C(=O)N1CCCC1)CC2 was tested. Which “Percent Effect” value did it give?
Answer: 118.6%

Question: How did the “Percent Effect” value turn out when Clc1cccc(N2CCC(NCc3cc[nH]n3)C2)c1 (stereo not drawn) was run?
Answer: -6.457%

Question: Which “Percent Effect” value does the source give for NC1(C(=O)NCCC2CN(Cc3ccco3)CCO2)CCCC1 (stereo not drawn) here?
Answer: 117.7%

Question: With Cc1nn(C)cc1-c1cc(-c2cn(C)nc2C)n(CC(=O)NC2CC2)n1 as the compound, how does the “Percent Effect” value read?
Answer: 89.98%

Question: Which “Percent Effect” value does the source give for Cc1cc(C(F)(F)F)nc(C2CCN(C(=O)CO)CC2)n1 here?
Answer: 124.3%

Question: How did the “Percent Effect” value turn out when CC1(C)CN(C(=O)c2ccccc2-n2cncn2)CC1(C)O (stereo not drawn) was run?
Answer: -36.51%

Question: For CCCN1CC2(CCN(C)CC2)CC1C(=O)NCCn1nc(C)nc1C (stereo not drawn), which “Percent Effect” value is on record?
Answer: -19.15%

Question: For CS(=O)(=O)N1CCOCC2(CCN(Cc3ccoc3)CC2)C1.O=C(O)C(F)(F)F, which “Percent Effect” value is on record?
Answer: 115.7%

Question: Which “Percent Effect” value does the source give for Cc1cccc(NS(=O)(=O)c2cnn(C)c2)c1C#N here?
Answer: -6.698%

Question: For O=C1NC(c2ccccc2)=N[C@@]12CC[C@@H]1CN(Cc3ccncc3)C[C@@H]12, which “Percent Effect” value is on record?
Answer: -3.809%

Question: How did the “Percent Effect” value turn out when COc1ccc(Cl)cc1C(=O)NCCNc1cnccn1 was run?
Answer: 117.3%

Question: With CCc1csc(C2CCCN(C(=O)c3ccc(OC)nc3)C2)n1 (stereo not drawn) as the compound, how does the “Percent Effect” value read?
Answer: 6.728%

Question: How did the “Percent Effect” value turn out when CN(C)c1ccc(C(=O)NCc2csc(Br)c2)cn1 was run?
Answer: 132.1%

Question: Which “Percent Effect” value does the source give for CN1CCN(CC[C@@H]2CC[C@H](O)[C@@H](C(=O)Nc3ccccc3)O2)CC1 here?
Answer: -5.857%

Question: COc1ccccc1OC1CN(C(=O)CN(C)Cc2ccncc2)C1 was tested. Which “Percent Effect” value did it give?
Answer: -7.187%

Question: For Cn1ccnc1C(O)(CCNCc1ccco1)C(F)(F)F (stereo not drawn), which “Percent Effect” value is on record?
Answer: -13.62%

Question: For CCCNC(=O)C(C)Nc1ccn(Cc2ccccn2)n1 (stereo not drawn), which “Percent Effect” value is on record?
Answer: 6.912%

Question: CN(C)[C@@H]1CCN(C(=O)c2ccco2)[C@H]1Cc1cnn(C)c1.O=C(O)C(F)(F)F was tested. Which “Percent Effect” value did it give?
Answer: -8.002%

Question: Which “Percent Effect” value does the source give for Cc1nnsc1C(=O)N(C)Cc1nc(-c2ccccn2)no1 here?
Answer: -8.145%

Question: For Cn1cc(-c2cnc(N3CCCC3)nc2)cc1C(=O)O, which “Percent Effect” value is on record?
Answer: -13.43%

Question: CC(C)NS(=O)(=O)c1cc(C(=O)O)cc(-c2ccc3c(c2)OCCO3)c1 was tested. Which “Percent Effect” value did it give?
Answer: -21.29%

Question: How did the “Percent Effect” value turn out when Cc1noc(C)c1CN1CCCC2(C1)CN(Cc1nccn1C)CCO2.O=C(O)C(F)(F)F.O=C(O)C(F)(F)F (stereo not drawn) was run?
Answer: -4.465%

Question: With CC(CCc1ccccc1)NC(=O)CNCCCN1CCOCC1.O=C(O)C(=O)O (stereo not drawn) as the compound, how does the “Percent Effect” value read?
Answer: 7.217%

Question: O=C(CCc1nc(Cl)n[nH]1)N1C[C@@H](CN2CCCCCC2)[C@@H](CO)C1 was tested. Which “Percent Effect” value did it give?
Answer: 5.284%

Question: How did the “Percent Effect” value turn out when Cc1nc2cc(C3CCN(Cc4cccc(F)c4F)C3)nn2c(O)c1C.O=C(O)CC(O)(CC(=O)O)C(=O)O (stereo not drawn) was run?
Answer: -10.9%

Question: For CCC(O)CN1CCN(C(=O)c2csc(COC)n2)CC1 (stereo not drawn), which “Percent Effect” value is on record?
Answer: -26.29%

Question: How did the “Percent Effect” value turn out when Cc1ccc(N2CC[C@@H]3[C@@H](CO[C@H]3CNC(=O)c3ccco3)C2)nn1 was run?
Answer: 1.851%

Question: With CCN(Cc1cc(Cl)c(O)c(OC)c1)Cc1nc(COC)no1 as the compound, how does the “Percent Effect” value read?
Answer: -9.296%

Question: For CCc1nc(CCNC(=O)NC2CC2)sc1C, which “Percent Effect” value is on record?
Answer: 2.732%

Question: For CC1(NC(=O)CC2CCc3ccccc32)CCOCC1 (stereo not drawn), which “Percent Effect” value is on record?
Answer: -18.69%

Question: O=C(O)C(F)(F)F.O=C1CC(c2ccncc2)C2(CCN(C(=O)c3cccc(F)c3)CC2)N1 (stereo not drawn) was tested. Which “Percent Effect” value did it give?
Answer: 8.556%

Question: For O=C(NCc1nnc2n1C(C(=O)NC1CC1)CC2)c1ccc(Cl)cc1Cl (stereo not drawn), which “Percent Effect” value is on record?
Answer: 110.4%

Question: For CCN1CCC12CCN(C(=O)c1ccsc1)C2.O=C(O)C(F)(F)F (stereo not drawn), which “Percent Effect” value is on record?
Answer: -5.276%

Question: For Cc1cc(NC(=O)N2CCCC(CO)C2)nn1-c1ccccc1Cl (stereo not drawn), which “Percent Effect” value is on record?
Answer: 6.236%

Question: For CC1CCCN(S(=O)(=O)N2CCOC3(CCCC3)C2)C1 (stereo not drawn), which “Percent Effect” value is on record?
Answer: 2.449%

Question: For Cc1n[nH]c(=O)c2c(NC(=O)CN3CCCC(C(F)(F)F)C3)oc(C)c12 (stereo not drawn), which “Percent Effect” value is on record?
Answer: 17.73%

Question: With CC[C@@]1(O)CCN(C(=O)c2ccc(-c3cccc(F)c3)cc2)C[C@H]1O as the compound, how does the “Percent Effect” value read?
Answer: -0.249%

Question: CCOc1ncnc2c1CCN(C(=O)NCc1cccnc1)CC2.O=C(O)C(F)(F)F was tested. Which “Percent Effect” value did it give?
Answer: 0.188%
